Results as given in PubChem BioAssay (Tox21).
Inconclusive results are not listed. Where a call stands in place of a potency, no number is given. A number with no mark means an inactive call. Calls of active or inactive are those of the source. The call rests on the fitted dose curve; in most records, active means well fitted inhibition curve with a large enough effect in the repeat runs; inconclusive means weak or mixed curves; inactive means no such curve, though single readings can be large or run the other way.

What follows are molecules tested against Cytochrome P450 1A2 (Homo sapiens) (UniProt P05177) (assay: Cytochrome P450 Family 1 Subfamily A Member 2 (CYP1A2) small molecule antagonists: luciferase reporter qHTS assay (AID 1671199; further: nearly all actives have a fitted effect of over 50% in size)). Settings: P450-Glo CYP1A2 enzyme, luciferin luminescence, 1 h; series mostly up to 53 µM.
Cytochrome P450 1A2 (Homo sapiens), sequence (P05177 whole entry, looked up): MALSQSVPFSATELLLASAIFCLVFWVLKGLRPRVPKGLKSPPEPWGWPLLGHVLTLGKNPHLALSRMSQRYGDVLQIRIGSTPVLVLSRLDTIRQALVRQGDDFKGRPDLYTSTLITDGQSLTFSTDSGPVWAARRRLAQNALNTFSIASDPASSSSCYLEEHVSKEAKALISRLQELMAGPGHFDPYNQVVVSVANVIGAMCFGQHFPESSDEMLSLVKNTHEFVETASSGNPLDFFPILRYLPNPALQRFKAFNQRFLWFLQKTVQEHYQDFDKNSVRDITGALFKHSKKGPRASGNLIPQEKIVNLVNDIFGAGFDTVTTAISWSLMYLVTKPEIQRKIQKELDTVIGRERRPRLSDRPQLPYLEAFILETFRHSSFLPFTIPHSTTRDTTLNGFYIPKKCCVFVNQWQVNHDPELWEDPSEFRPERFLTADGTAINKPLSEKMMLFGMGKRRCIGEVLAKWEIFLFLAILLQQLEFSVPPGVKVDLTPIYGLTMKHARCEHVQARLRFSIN
Excerpt: National Center for Advancing Translational Sciences [NCATS]
U.S. Environmental Protection Agency [EPA]
National Institutes of Environmental Health Sciences [NIEHS]
National Toxicology Program [NTP]
U.S. Food and Drug Administration [FDA]
Cytochrome P450 (CYP) enzymes are membrane-bound hemeproteins that play a key role in metabolism of drugs and xenobiotics. Evaluation of the effect of chemicals on CYP isozymes is useful to minimize the adverse drug reactions and toxicities in drug development process. Tox21 chemicals were tested for their effect on CYP enzyme activities by using P450-Glo (TM) screening systems (Promega Corporation, Madison, WI). These systems provide a luminescent method containing proluciferin substrates and are converted to luciferin products by CYP isozymes. The luciferin products formed are detected with a luciferin detection reagent, and the amount of light produced is proportional to CYP activity. P450-Glo (TM) CYP1A2 screening system (Catalog. No. V9770) was used to detect the compounds that interfere in CYP1A2 activity. The positive control compound used for CYP1A2 assay is furafylline (Sigma-Aldrich, St. Louis, MO).
Tox21 Assay Protocol Summary:
Two ul of enzyme-substrate mix was dispensed into medium binding white/solid 1536-well plates (Greiner Bio-One North America Inc., Monroe, NC) using a BioRaptr Flying Reagent Dispenser (FRD, Beckman Coulter, Brea, CA). Compounds dissolved in DMSO and positive control (furafyllline) were transferred to the assay plates at 23 nl using a Pintool station (Wako, San Diego, CA). The assay plates were incubated at room temperature for 10 min. Then 2 ul of NADPH regeneration solution was added to each well of the assay plates using an FRD and incubated at room temperature for 1 h. The reaction was stopped by adding 4 ul of detection reagent using an FRD and after 20 min incubation at room temperature the luminescence signal was measured using a ViewLux plate reader (Perkin Elmer, Shelton, CT). Data were expressed as relative luminescence units.
Potency means the concentration at half of the fitted maximal effect.

SMILES | Potency | activity change, negative = inhibition
O=C1c2cccc3c2[C@H](CCC3)CN1[C@@H]1CN2CCC1CC2 | inactive | 
Nc1ccc(S(=O)(=O)Nc2ccc(Cl)nn2)cc1 | inactive | 
C[Si](C)=O |  | -21% [at 10.5 µM]
NNc1nnc(NN)c2ccccc12 | 36.3 µM (active) | 
O=C(OCC(COC(=O)c1cccnc1)(COC(=O)c1cccnc1)COC(=O)c1cccnc1)c1cccnc1 | inactive | 
CC[C@H](C)C(=O)O[C@H]1C[C@H](O)C=C2C=C[C@H](C)[C@H](CC[C@@H](O)C[C@@H](O)CC(=O)O)[C@H]21 | inactive | 
CCC(C)NC(N)=O (stereo not given) | inactive | 
Cc1cccc(C)c1OCC(C)N (stereo not given) | 1.62 µM (active) | 
CCCCCCCCC(=O)Cl | 64 µM (active) | 
O=C(O)c1cc(Br)c(O)c(Br)c1 | 39.9 µM (active) | 
COc1ccc2nc(SCc3ncc(C)c(OC)c3C)[nH]c2c1 | 15.5 µM (active) | 
CCCCCCOC(=O)CC | inactive | 
CC1COc2ccccc2N1 (stereo not given) | 31.7 µM (active) | 
BrCc1cccc(Oc2ccccc2)c1 | 39.9 µM (active) | 
Cc1ccccc1C(=O)Nc1ccc(C(=O)N2CCCC(N(C)C)c3ccccc32)cc1 (stereo not given) | inactive | 
C=C1CC/C=C(\C)CC[C@@H]2[C@@H]1CC2(C)C | inactive | 
O=C(OCC(O)CO)c1ccccc1Nc1ccnc2c(C(F)(F)F)cccc12 (stereo not given) | 2.88 µM (active) | 
CC(=O)N[C@@H](CCC(=O)O)C(=O)O | inactive | 
COc1ccc(-c2cc(=O)c3c(O)cc(O[C@@H]4O[C@H](CO[C@@H]5O[C@@H](C)[C@H](O)[C@@H](O)[C@H]5O)[C@@H](O)[C@H](O)[C@H]4O)cc3o2)cc1O | inactive | 
CC(S)C(=O)NCC(=O)O (stereo not given) | inactive | 

SMILES | Potency | activity change, negative = inhibition
CCCCOCCOC(=O)COc1nc(Cl)c(Cl)cc1Cl | 39.9 µM (active) | 
O=C(NCCN1CCOCC1)c1ccc(Cl)cc1 | inactive | 
CCOC(=O)[C@H](CCc1ccccc1)N[C@@H](C)C(=O)N1C(=O)N(C)C[C@H]1C(=O)O | inactive | 
COc1cc2c(cc1OC)C(=O)CC2 | 27.5 µM (active) | 
CCCCCCCCCC(C)=O | inactive | 
CCN1CCc2nc(N)oc2CC1 | inactive | 
C=C(C)C(=O)OCC(C)(C)COC(=O)C(=C)C | inactive | 
C=C(C)C(=O)OCCN(CC)CC | 35.5 µM (active) | 
CCCC(=O)C(C)=O | inactive | 
CCOC(=O)CC(=O)c1ccccc1 | 28.3 µM (active) | 
ClCCCl | inactive | 
CC(=C(CCOC(=O)C(C)C)SSC(CCOC(=O)C(C)C)=C(C)N(C=O)Cc1cnc(C)nc1N)N(C=O)Cc1cnc(C)nc1N | inactive | 
O=S(=O)(O)CCN1CCN(CCO)CC1 | inactive | 
Cc1cc(Cl)c(C)cc1Cl | inactive | 
COc1ccc(S(=O)(=O)N2c3ccc(Cl)cc3[C@@](O)(c3ccccc3Cl)[C@H]2C(=O)N2CCC[C@@H]2C(N)=O)cc1OC | inactive | 
CC1(CO)CN(c2ccccc2)NC1=O (stereo not given) | 35.6 µM (active) | 
O=S(=O)(O)c1ccc2cc(O)c(S(=O)(=O)O)cc2c1 | inactive | 
CC/C=C\CC1=C(C)CCC1=O | 31.7 µM (active) | 
CCOc1cc(NC(C)=O)ccc1C(=O)OC | 5.49 µM (active) | 
CCCCCCN | inactive | 
